# High-throughput results deposited in PubChem by National Center for Advancing Translational Sciences (NCATS).
# Only some compounds are listed: those with a hit (about 21% of all), similar ones and a draw of the others.
# Shiga toxin inh = inhibitors of Shiga toxin in Vero cells | AID 2315 | Vero cells, Shiga toxin protein synthesis inhibition reporter | 290,000 compounds, 9.2% hits | inhibition, % at 38.7 µM; in the data active = inhibition mostly above about 28%, no sharp cut-off; inactive = mostly below about 43%; note: 0% is about no effect
# CHX counter = affects cycloheximide protein synthesis inhibition readout, counter-screen; max response, %; cell reporter, cycloheximide protein synthesis inhibition counterscreen; AID 2314; 300,000 compounds, 12% hits; in the data active = max response mostly above about 13%, no sharp cut-off; inactive = mostly below about 14%; note: read at 38.3 µM for the half of the compounds with a filed dose; 0% is about no effect
# Pf growth 48h = P. falciparum growth inhibition at 48 hours (one generation) | P. falciparum luciferase growth in erythrocytes, 48 h | Potency, µM (top dose mostly 28.7 µM), for the others: top-dose activity change, negative = inhibition, most hits filed as inhibitors | 310,000 compounds, 5.9% hits; note: potency is the fitted concentration of half-maximal effect; % is set by controls: 0 for no effect and ±100 for the full control effect
#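 Luciferase-expressing parasites in RBCs, 2% Hct / 0.1% parasitemia final; RPMI 1640 + 0.5% Albumax; 37 C, 5% CO2, one generation; luminescence read-out, lower signal = inhibition.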
# Pf growth 96h = inhibits malaria parasite growth, 96 h. P. falciparum luciferase reporter growth, 96 h. Potency, µM (titrated, usually from 28.7 µM), without a hit: top-dose activity change, negative = inhibition, actives largely listed as inhibitors. 320,000 compounds, 6.9% hits. AID 504834; note: potency is the fitted concentration of half-maximal effect; % is set by controls: 0 for no effect and ±100 for the full control effect
#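 Plates of compound plus infected erythrocytes (2% hematocrit, 0.05% parasitemia final) incubate 96 hours, 37 C, 5% CO2. Detection reagent added; reduced luminescence from the parasites' luciferase reporter flags inhibition.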
# An asterisk follows results filed as active; i = inactive; ? = inconclusive; / = no result shown; [ ] = another dose, or the depositor's remark. Unless noted, calls come from the whole dose curve; as a rule, active = well fitted inhibition curve with a large enough effect; inconclusive = small, poorly fitted or top-dose-only effect, or another doubt; inactive = no such curve, though single readings can be large or run the other way.
SMILES,Shiga toxin inh,CHX counter,Pf growth 48h,Pf growth 96h
CC(=O)Nc1ccc(NC(=O)c2ccc(CSc3ccccc3)o2)cc1,13,4,?,32%
COc1ccc(-n2nc(C(=O)NCC(=O)N3CCN(C)CC3)c3ccccc3c2=O)cc1,-3,2,4%,8%
COc1ccccc1/C=N\N=C(\N)c1ccccn1,89*,55*,140%,10%
CN=C(NC#N)NCCSCc1csc(N=C(N)N)n1,/,/,6%,19%
O=C1CN(c2nc(-c3cccnc3)nc3scc(-c4ccccc4)c23)CCN1,25,19*,?,?
CCCc1cc(C(=O)NCCc2ccccc2)no1,87*,53*,186%,-17%
COc1ccc(C)cc1S(=O)(=O)N1c2ccc(C)cc2C2CN(C)CCC21 (stereo not drawn),/,/,?,10µM*
COC(=O)c1c(C)nn(-c2ccc(OC(F)(F)F)cc2)c1-c1snnc1C,-10,2,?,13µM*
c1ccc(Nc2nnc(-c3cccnc3)s2)cc1,69*,42*,/,113%
Cc1nn(-c2ccccc2)c(N)c1N=O,17,1,15%,21%
O=C(NC(C(=O)c1ccccc1)N1CCCCC1)c1ccccc1 (stereo not drawn),72*,33*,40%,8%
Nc1nnc(SCC(=O)c2ccc3ccccc3c2)s1,151*,85*,/,96%
CCOc1ccccc1C1c2[nH]c3ccccc3c2C[C@H]2C(=O)N(C3CC3)CC(=O)N12 (stereo partly drawn),-10,-2,?,9.3µM*
CCOC(=O)N1CCC(Nc2ccc(N3C(=O)C4CCCCC4C3=O)cc2[N+](=O)[O-])CC1 (stereo not drawn),1,14,-3%,27%
CCC1(C)NC(=O)N(CC(=O)NCC(=O)Nc2c(C)cc(C)cc2C)C1=O (stereo not drawn),/,/,-24%,-8%
CC(C)(CN1CCN(Cc2ccccc2)CC1)NS(=O)(=O)c1ccccc1,-12,0,11%,15%
BrC(/C=N/N1CCN(Cc2ccccc2)CC1)=C/c1ccccc1,21,8,-20%,5%
CC(C)(C)n1nnnc1CN(Cc1cccnc1)Cc1ccccc1Cl,-21,-2,15µM*,/
CC(OC(=O)c1ccc(-c2ccc(O)cc2)cc1)C(=O)NC1CCCCC1C (stereo not drawn),/,/,-20%,?
COc1cc(NC(=O)COc2cccc(OC)c2)cc(OC)c1,-1,9,9%,5.2µM*
O=C(C1CCC(Cn2c(=S)[nH]c3ccccc3c2=O)CC1)N1CCN(c2ccccn2)CC1 (stereo not drawn),-5,-7,0%,12µM*
CCC(=O)N/N=C/c1ccc(-c2ccc(Cl)cc2)o1,67*,34*,51%,?
CC1CN(S(=O)(=O)c2cc(C(=O)NCCC3=CCCCC3)ccc2Cl)CC(C)O1 (stereo not drawn),/,/,10µM*,?
COc1ccccc1-c1oc2ccccc2c1-c1ccc2cc[nH]c2c1,/,/,2.1µM*,?
COc1ccc(C(=O)NNC(=O)c2ccncc2)cc1,7,6,-7%,-22%
SMILES,Shiga toxin inh,CHX counter,Pf growth 48h,Pf growth 96h
Cc1ccc2[nH]c(=O)c(CN(CCCO)S(=O)(=O)c3cccc4nsnc34)cc2c1,-3,-5,-18%,64%
CCc1ccc(N2CC(C(=O)N3CCN(c4ccccn4)CC3)CC2=O)cc1 (stereo not drawn),/,/,-31%,-2%
COc1ccc(S(=O)(=O)NCCOc2ccc(Cl)cc2)cc1,/,/,-7%,36%
CC(C#N)N1CCN(S(=O)(=O)c2ccc3c(c2)CCC3)CC1 (stereo not drawn),/,/,-15%,-24%
CN(Cc1cn(C)nc1-c1cccc(Cl)c1)CC1CCCCO1 (stereo not drawn),-19,-2,6%,10µM*
Cc1cc2c(c(=O)n1Cc1ccccc1)C1O[C@](CCCCN3C(=O)c4ccccc4C3=O)(Cc3cc(C#N)ccc31)O2,i,-2,?,?
CCOc1ccccc1/C=N/NC(=O)c1c(C)nc2ccc(Br)cn12,-3,-4,20%,-85%
O=C(N/N=C/c1cccs1)c1[nH]ncc1Br,118*,55*,45%,92%
O=C(N/N=C/c1ccc(OC(=O)c2ccc3c(c2)OCO3)cc1)c1cncc(Br)c1,-9,-2,16%,-4%
COc1cscc1C(=O)O,13,-1,48%,22%
Cc1csc(NC(=O)c2sc3nc(-c4cccs4)ccc3c2N)n1,69*,41*,?,9%
CC[C@H](C)[C@H](NC(=O)[C@H](Cc1ccc(O)cc1)NC(=O)[C@H](Cc1cnc[nH]1)NC(=O)[C@H](CCCNC(=N)N)NC(=O)[C@H](CC(C)C)NC(=O)[C@H](C)NC(=O)[C@H](CO)NC(=O)[C@H](Cc1ccc(O)cc1)NC(=O)[C@H](Cc1ccc(O)cc1)NC(=O)[C@H](CCCNC(=N)N)NC(=O)[C@H](C)NC(=O)[C@H](CCSC)NC(=O)[C@H](CC(=O)O)NC(=O)[C@H](CCC(=O)O)NC(=O)[C@H](C)NC(=O)[C@@H]1CCCN1)C(=O)N[C@@H](CC(N)=O)C(=O)N[C@@H](CC(C)C)C(=O)N[C@H](C(=O)N[C@H](C(=O)N[C@@H](CCCNC(=N)N)C(=O)N[C@@H](CCC(N)=O)C(=O)N[C@@H](CCCNC(=N)N)C(=O)N[C@@H](Cc1ccc(O)cc1)C(N)=O)[C@@H](C)O)[C@@H](C)CC,-7,-1,/,/
COc1ccc(CN(C)CC2CCCN(CCc3ccc(F)cc3)C2)cc1OC (stereo not drawn),-12,-3,?,4.7µM*
Cc1ccc(S(=O)(=O)NCCC(=O)OCc2ccc([N+](=O)[O-])cc2)cc1C,/,/,15%,-5%
N#CCCn1nc(-c2ccc(Br)cc2)cc1Nc1ccccc1NC(=O)C(F)(F)F,23,-1,?,?
COc1ccc(C(=O)N2CCCC2)cc1,-8,16,/,-8%
CCc1noc(C)c1C(=O)N1CC(C)OC(C)C1 (stereo not drawn),-26,-3,15%,16%
Cc1cc(C(=O)NNc2ccc(F)cc2F)no1,-19,-1,11%,18%
CC(O)C(=O)N/N=C/c1cccc2ccccc12 (stereo not drawn),3,21,?,20%
COC(=O)c1c(C)[nH]c(C(=O)/C=C/c2cccc(Cl)c2)c1C,62*,39*,114%,i
COc1ccc(-c2csc(/C(C#N)=C\c3ccc(O)c([N+](=O)[O-])c3)n2)cc1OC,2,5,8.3µM*,?
Cc1[nH]c2ccccc2c1N=Nc1ccc(F)cc1,45,19*,20%,53%
Cc1cc(C)nc(SCC(N)=O)n1,5,-4,10%,9%
CCC(C)Sc1nnc(CSc2nc(C)cc(C)n2)n1C (stereo not drawn),2,9,?,13µM*
Cc1cc(C)c(N=Cc2c(O)[nH]c(=O)[nH]c2=O)c(C)c1,-6,4,-14%,3.3µM*
SMILES,Shiga toxin inh,CHX counter,Pf growth 48h,Pf growth 96h
CSc1ccc(-c2cccc([N+](=O)[O-])c2)nn1,79*,27*,48%,128%
Cn1ncc2c(Nc3ccc(-c4ccccc4)cc3)ncnc21,76*,41*,2%,?
O=C(NC1CCC(O)CC1)c1cccnc1Sc1ccccc1Cl (stereo not drawn),24,-1,-5%,6%
Cc1ccc(S(=O)(=O)N2CCOCC2)cc1N/N=C(\C#N)c1nc2ccccc2[nH]1,5,9,?,3.3µM*
O=C(NC(=S)N(CCO)Cc1ccccc1)c1ccc(S(=O)(=O)N2CCCC2)cc1,-4,-2,-4%,1%
COc1ccc(OC)c(-c2cc(C(=O)Nc3c(C)nn(Cc4ccccc4)c3C)no2)c1,-16,-2,13µM*,?
